For eight compounds, growth results are on record in PubChem BioAssay (NCI).

SMILES strings stand for the structures. Compounds without any hit were thinned out: in the full panel of roughly 83,000, 20% have a hit.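 The endpoint reported here, percent growth, reads 100 for growth as untreated, 0 for no net growth and -100 for all cells dead.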 Unmarked numbers belong to inactive results. The source made the active and inactive calls. The calls were made as follows: active = growth percent below 10; inactive = the rest.

What all share (test): NCI-60 one-dose screen, 48 h (100 = growth as untreated, 0 = no growth, -100 = all killed)
Holding throughout (details): 10 µM unless noted

Assay [1] relates to HCT-15 colon.
Assay [2] has as its system HT29 colon.
In assay [3] the test system is SNB-75 CNS.
In assay [4] the test system is SNB-19 CNS.
Assay [5] has as its system U251 CNS.
Assay [6] concerns PC-3 prostate.
Assay [7] has as its system UACC-62 melanoma.
The subject of assay [8] is LOX IMVI melanoma.
The subject of assay [9] is SK-MEL-28 melanoma.
For assay [10], the system named is SK-MEL-2 melanoma.
The subject of assay [11] is SN12C renal.
The test system of assay [12] is UO-31 renal.
Assay [13] has as its system TK-10 renal.
In assay [14] the test system is ACHN renal.
Assay [15] has as its system CAKI-1 renal.
Assay [16] relates to A498 renal.
The subject of assay [17] is MOLT-4 leukemia.
For assay [18], the system named is SK-MEL-5 melanoma.
In assay [19] the test system is EKVX NSCLC.
Assay [20] deals with CCRF-CEM leukemia.

`CC1CC=CCC1C1OCC(C)(C)CO1` (centres undefined): the growth in assay [1] was 97.9%; in assay [2], 109%; in [3] it was 90%; in [4], 102%; in assay [5], 92.9%; in assay [6] it was 94.9%. Further, the growth was 102% in [7]; 69.9% in assay [8]; 105% in assay [9]; 124% in assay [10]; 103% in [11]; 97.7% in assay [12]. Also, the growth in [13] was 111%; in [14], 106%; in assay [15], 106%; in [16] it was 103%; in assay [17], 102%.

Consider `Clc1ccc2nc(CI)c(CI)nc2c1`, for which the growth is 27.1% in [1]; 100% in [2]; 96.6% in [3]; 97.1% in assay [4]; 84.8% in [6]; 75% in assay [18]. In addition, the growth in [7] is 81.9%; in assay [8], 14.9%; in assay [9] it was 113%; in [10], 82.5%; in assay [19], 90.1%; in assay [11] it was 59.4%. In addition, the growth in assay [12] is -31.8% (active); in assay [13], 88.3%; in assay [14], 87.7%; in assay [16], 118%; in assay [20], 4.15% (active); in assay [17] it was -27.4% (active).

`COc1cccc(/C=N\NC(=O)c2ccncc2)c1O`: the growth in assay [1] is 23.9%; in assay [2] it was 67.6%; in assay [3], 57.1%; in assay [4], 52.6%; in [5] it was 31.6%; in assay [6], 47.1%. Further, the growth in assay [7] was 41.2%; in [8] it was 15.2%; in assay [9] it was 69.6%; in [10] it was 43.8%; in assay [19], 78.8%; in assay [11] it was 62.8%. Moreover, the growth is 29% in [12], 31.2% in [14], 11% in [20] and 13.9% in assay [17].

Regarding `COc1ccc(C2=NN(C(C)=O)C(c3cccc(Nc4ccnc5cc(Cl)ccc45)c3)C2)cc1` (centres undefined), the growth is 44.8% in assay [1]; 7.9% (active) in assay [2]; 56.4% in [3]; 56.5% in assay [4]; 51% in assay [5]; 31% in [6]. The growth in assay [7] was 68.6%; in assay [8], 42.7%; in assay [9], 73%; in [19], 64.7%; in [11], 48.5%; in [12], 37.5%. The growth in assay [14] was 60.8%; in [16], 33.1%; in assay [20] it was 40.8%; in assay [17], 22.3%.

For the compound `COc1ccc2[nH]c(=O)c(CNc3ccc(Nc4nccc(-c5ccc(Cl)cc5)n4)cc3)cc2c1`, the growth in assay [1] was 74.3%; in assay [2], 76%; in assay [3] it was 106%; in assay [4], 95.4%; in [6], 71.4%; in assay [18], 95.6%. Besides, the growth in [7] is 96.7%; in [8] it was 97.1%; in assay [9], 112%; in assay [10] it was 87%; in assay [19] it was 94%; in assay [11], 87.1%. Moreover, the growth is 64% in [12]; 102% in assay [13]; 90.1% in assay [14]; 97.6% in assay [15]; 75.7% in assay [20].

On to `Cc1cc(Br)c(C)cc1Br`, for which the growth in assay [1] is 101%; in assay [2], 94.2%; in assay [3] it was 100%; in assay [4] it was 108%; in assay [5], 98.9%; in assay [6], 95.8%. Moreover, the growth in [7] is 102%; in [8], 97.6%; in assay [9], 103%; in assay [10] it was 100%; in assay [12], 91.3%; in assay [13] it was 105%. Also, the growth in assay [14] was 102%; in [15], 95.2%; in assay [16] it was 77.7%; in assay [20] it was 94.4%; in assay [17], 87.3%.

As for `Cc1ncc(C(=O)Nc2ccc(CN3CCN(C)CC3)c(C(F)(F)F)c2)cc1C#Cc1cncc2ncccc12`, the growth in assay [1] is 48.4%; in assay [2], 32.4%; in assay [3] it was 74.4%; in [4], 107%; in assay [6], 90.6%; in [18], 37.5%. Besides, the growth was 40.7% in assay [7]; 10.8% in assay [8]; 16.3% in assay [9]; 14.5% in assay [10]; 78.3% in [19]; 50.6% in [11]. Moreover, the growth in assay [12] is 1.39% (active); in assay [13], 82.6%; in assay [14], 26.8%; in assay [15] it was 50%; in [16] it was -4.12% (active); in [20], 66.7%. For the same compound, the growth in assay [17] was 41.6%.

Take `O=C1Nc2ccc(Cl)cc2/C1=C/c1cccs1`: the growth in assay [1] is 51.9%; in [2], 110%; in assay [3], 84.2%; in [4], 84.3%; in assay [6], 93.4%; in assay [18] it was 85.7%. In addition, the growth in assay [7] was 86%; in [8], 86.7%; in [9], 113%; in assay [10], 108%; in [19], 68.3%; in [11] it was 87.9%. For the same compound, the growth in [12] was 44.8%; in assay [13] it was 120%; in assay [14] it was 88.2%; in assay [15], 79.5%; in assay [16], 97.5%; in assay [20], 102%. Further, the growth in [17] was 91%.
